These results are taken from the supplement of paper PMC10849652.

About 7,900 targets were measured; listed, in parts, are those with a hit and a random draw of the rest. About 0.6% of all pairs of compound and target were hits. Values without a mark were called inactive.

Holding throughout (experiment): log2 fold change, soluble protein after heating vs DMSO (PISA); higher = thermal stabilisation; K562 cells, 10 uM, 30 min; active = over 0.2 and 3.5 SD of the protein, either way, in both replicates (recomputed)
Compound in assay [1]: C1=CC=C(C=C1)[C@H](COC2=CC3=C(C=C2)NC(=O)N3)NC(=O)C4=CC=CN(C4=O)CC5=CC(=C(C=C5)F)F
The method in brief: (§1)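 Thermal stability values are relative to control samples and come from duplicates. They are expressed as log2 fold changes. For measurement, K562 cells (2×10^6 cells/mL) received 10 μM compound for 30 min, and aliquots were heated for 3 min over 48°C-58°C, pooled, and extracted at 4°C in PBS with 0.5% NP-40. Soluble protein, the supernatant after 21,000xg for 90 min, was quantified by TMTpro 16plex LC-MS/MS with equalised channel sums.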

Compound in assay [2]: CC1=C(SC2=C1C(=N[C@H](C3=NN=C(N32)C)CC(=O)N)C4=CC=C(C=C4)Cl)C
The method in brief:
as §1

Compound in assay [3]: CC1=C2C(=CC=C1)N=C(N(C2=O)C3=CC=CC=C3C)CN4C=NC5=C(N=CN=C54)N
The method in brief: as §1

Compound in assay [4]: Cc1sc2c(c1C)C(c1ccc(Cl)cc1)=N[C@@H](CC(=O)OC(C)(C)C)c1nnc(C)n1-2
The method in brief: as §1

Compound in assay [5]: c1ccc([C@@H]2C[C@H]2NC2CCNCC2)cc1
The method in brief: as §1

UniProt Q8N4L2, sequence (Q8N4L2 whole entry, looked up): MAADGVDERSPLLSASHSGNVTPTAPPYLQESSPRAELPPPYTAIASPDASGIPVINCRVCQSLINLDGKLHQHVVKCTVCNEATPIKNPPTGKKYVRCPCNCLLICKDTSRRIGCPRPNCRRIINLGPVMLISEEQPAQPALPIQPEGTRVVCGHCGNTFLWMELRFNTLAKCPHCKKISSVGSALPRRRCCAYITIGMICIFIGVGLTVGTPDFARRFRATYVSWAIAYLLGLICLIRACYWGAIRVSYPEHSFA
UniProt P50336, sequence (P50336 whole entry, looked up): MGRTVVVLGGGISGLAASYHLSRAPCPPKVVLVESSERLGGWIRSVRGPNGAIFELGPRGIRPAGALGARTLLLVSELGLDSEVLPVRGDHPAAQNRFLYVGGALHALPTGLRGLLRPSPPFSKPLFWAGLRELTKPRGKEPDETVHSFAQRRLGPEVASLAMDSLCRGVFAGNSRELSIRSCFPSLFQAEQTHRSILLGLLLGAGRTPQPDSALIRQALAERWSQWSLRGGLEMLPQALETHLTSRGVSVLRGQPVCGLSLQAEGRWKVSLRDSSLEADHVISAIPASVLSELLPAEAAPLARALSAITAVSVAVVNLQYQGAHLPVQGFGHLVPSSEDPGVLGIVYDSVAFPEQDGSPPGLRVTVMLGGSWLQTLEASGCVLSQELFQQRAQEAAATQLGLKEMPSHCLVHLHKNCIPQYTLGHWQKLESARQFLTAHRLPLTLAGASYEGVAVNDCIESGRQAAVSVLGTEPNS
UniProt Q96KB5, sequence (Q96KB5 whole entry, looked up): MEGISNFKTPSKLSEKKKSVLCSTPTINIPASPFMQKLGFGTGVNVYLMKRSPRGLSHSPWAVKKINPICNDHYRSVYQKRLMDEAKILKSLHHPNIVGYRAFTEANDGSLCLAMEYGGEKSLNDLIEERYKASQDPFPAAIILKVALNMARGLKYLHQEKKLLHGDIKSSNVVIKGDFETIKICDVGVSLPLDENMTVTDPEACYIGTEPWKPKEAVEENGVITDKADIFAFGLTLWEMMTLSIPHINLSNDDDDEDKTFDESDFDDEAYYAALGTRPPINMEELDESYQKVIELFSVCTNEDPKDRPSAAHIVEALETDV
UniProt P53609, sequence (P53609 whole entry, looked up): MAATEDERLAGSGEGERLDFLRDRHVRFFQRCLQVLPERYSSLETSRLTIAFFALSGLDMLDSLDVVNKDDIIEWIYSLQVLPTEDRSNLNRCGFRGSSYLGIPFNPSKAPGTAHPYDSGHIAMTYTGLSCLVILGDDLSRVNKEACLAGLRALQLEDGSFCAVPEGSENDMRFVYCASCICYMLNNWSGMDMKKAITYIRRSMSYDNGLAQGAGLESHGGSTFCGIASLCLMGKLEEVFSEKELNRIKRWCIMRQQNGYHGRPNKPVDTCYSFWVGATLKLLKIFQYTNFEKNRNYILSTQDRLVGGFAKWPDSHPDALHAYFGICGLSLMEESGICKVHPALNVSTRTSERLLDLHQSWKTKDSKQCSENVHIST
UniProt Q96HA1, sequence (Q96HA1 whole entry, looked up): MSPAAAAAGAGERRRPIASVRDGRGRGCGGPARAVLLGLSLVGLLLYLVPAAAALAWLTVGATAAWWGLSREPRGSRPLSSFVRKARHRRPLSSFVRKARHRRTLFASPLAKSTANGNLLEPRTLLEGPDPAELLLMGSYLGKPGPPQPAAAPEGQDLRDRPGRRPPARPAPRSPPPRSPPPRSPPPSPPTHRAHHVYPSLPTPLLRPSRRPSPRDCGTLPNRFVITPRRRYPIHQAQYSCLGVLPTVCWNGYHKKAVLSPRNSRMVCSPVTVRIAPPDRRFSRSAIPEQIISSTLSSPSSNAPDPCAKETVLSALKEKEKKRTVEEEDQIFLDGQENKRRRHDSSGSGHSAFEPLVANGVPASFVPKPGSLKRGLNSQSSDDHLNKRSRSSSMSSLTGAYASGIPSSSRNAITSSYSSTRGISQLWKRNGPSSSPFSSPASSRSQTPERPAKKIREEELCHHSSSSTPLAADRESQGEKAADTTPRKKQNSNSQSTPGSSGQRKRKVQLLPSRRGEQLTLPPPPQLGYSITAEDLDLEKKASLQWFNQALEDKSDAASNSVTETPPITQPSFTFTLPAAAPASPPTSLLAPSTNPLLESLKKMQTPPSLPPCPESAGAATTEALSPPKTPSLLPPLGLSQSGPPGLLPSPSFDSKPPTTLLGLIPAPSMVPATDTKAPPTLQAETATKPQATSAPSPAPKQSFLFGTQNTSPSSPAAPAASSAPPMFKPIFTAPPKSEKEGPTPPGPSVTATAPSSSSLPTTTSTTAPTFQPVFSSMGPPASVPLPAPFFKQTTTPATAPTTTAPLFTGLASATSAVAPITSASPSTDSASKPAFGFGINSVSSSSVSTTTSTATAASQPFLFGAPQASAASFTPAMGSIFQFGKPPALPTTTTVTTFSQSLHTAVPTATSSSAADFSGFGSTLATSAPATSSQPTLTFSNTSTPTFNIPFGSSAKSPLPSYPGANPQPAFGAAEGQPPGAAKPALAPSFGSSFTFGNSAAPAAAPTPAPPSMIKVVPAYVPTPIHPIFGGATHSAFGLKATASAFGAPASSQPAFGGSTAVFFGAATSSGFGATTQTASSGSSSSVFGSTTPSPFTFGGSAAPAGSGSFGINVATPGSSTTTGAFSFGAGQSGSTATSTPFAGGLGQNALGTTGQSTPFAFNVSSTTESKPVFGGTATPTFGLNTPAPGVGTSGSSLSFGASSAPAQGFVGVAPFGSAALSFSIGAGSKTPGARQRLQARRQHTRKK
UniProt O43395, sequence (O43395 whole entry, looked up): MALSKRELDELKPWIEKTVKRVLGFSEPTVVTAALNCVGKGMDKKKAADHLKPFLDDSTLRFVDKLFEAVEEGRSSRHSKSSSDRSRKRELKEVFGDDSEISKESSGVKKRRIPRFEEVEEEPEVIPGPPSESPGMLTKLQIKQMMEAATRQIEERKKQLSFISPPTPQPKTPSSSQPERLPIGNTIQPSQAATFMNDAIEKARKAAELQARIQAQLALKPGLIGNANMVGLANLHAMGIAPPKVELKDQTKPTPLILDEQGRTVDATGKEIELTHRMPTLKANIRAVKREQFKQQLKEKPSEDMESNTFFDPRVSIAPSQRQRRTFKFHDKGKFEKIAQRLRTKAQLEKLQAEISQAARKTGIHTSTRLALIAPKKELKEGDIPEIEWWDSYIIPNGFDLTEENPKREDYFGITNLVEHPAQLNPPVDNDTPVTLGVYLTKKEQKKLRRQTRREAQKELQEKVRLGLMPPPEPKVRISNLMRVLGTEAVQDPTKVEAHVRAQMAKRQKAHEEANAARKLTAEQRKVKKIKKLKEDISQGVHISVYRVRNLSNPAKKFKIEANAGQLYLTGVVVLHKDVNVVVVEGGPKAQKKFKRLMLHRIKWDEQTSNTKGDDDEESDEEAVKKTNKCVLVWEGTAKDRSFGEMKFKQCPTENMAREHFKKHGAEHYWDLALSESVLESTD
UniProt Q9NP80, sequence (Q9NP80 whole entry, looked up): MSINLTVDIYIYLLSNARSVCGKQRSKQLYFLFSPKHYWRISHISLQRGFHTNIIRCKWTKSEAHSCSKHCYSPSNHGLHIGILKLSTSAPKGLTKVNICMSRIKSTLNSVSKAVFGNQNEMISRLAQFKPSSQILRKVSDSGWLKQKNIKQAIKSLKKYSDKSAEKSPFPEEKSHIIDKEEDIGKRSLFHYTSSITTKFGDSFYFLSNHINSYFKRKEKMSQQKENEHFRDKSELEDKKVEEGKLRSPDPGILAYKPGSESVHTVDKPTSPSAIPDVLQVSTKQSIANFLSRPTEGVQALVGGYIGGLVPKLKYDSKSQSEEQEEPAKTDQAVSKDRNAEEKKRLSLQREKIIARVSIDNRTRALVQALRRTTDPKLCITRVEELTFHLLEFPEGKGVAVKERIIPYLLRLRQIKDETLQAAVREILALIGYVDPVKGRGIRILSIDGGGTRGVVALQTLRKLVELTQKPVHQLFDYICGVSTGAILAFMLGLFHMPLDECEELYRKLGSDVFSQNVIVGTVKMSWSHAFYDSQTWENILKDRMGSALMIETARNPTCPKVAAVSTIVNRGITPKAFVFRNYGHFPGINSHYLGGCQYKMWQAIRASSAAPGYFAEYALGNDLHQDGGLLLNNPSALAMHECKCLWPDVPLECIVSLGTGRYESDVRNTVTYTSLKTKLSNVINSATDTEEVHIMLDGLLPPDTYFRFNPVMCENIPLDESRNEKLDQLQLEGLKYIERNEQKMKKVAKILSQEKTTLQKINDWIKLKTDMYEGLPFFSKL
UniProt Q2TAL8, sequence (Q2TAL8 whole entry, looked up): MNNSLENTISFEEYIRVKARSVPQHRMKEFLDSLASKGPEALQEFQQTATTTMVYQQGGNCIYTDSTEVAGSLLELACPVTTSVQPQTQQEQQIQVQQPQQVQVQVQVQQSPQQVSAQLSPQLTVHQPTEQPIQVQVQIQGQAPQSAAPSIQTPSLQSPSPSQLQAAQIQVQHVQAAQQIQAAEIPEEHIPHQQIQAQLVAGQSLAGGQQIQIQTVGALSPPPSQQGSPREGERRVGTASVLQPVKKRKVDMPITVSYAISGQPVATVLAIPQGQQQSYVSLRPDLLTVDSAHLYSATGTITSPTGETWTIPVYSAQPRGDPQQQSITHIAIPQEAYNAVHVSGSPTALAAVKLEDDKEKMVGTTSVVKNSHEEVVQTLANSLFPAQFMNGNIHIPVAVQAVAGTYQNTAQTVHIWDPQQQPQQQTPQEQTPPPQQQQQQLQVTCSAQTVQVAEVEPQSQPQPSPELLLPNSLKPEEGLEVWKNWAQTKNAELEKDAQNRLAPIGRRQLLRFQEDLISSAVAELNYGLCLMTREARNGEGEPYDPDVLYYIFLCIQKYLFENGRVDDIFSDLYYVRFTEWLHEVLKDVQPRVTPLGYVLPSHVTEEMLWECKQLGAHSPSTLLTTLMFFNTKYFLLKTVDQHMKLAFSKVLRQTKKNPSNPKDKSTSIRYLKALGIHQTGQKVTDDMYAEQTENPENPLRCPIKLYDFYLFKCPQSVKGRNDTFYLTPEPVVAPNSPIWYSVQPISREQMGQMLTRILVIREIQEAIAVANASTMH

As for PPOX (UniProt P50336), the log2 fold change in assay [1] is 0.385; in assay [2], 0.092; in assay [3], 0.129; in assay [4], 0.04; in assay [5], -0.045.

For PGGHG (UniProt Q32M88), the log2 fold change is -0.052 in assay [1]; -0.09 in assay [2]; -0.088 in assay [3]; -0.084 in assay [4]; 0.213 in assay [5].

For the target PIK3CB (UniProt P42338), the log2 fold change was -0.068 in assay [1]; 0.014 in assay [2]; 0.213 (active) in assay [3]; -0.01 in assay [4]; 0.005 in assay [5].

Turning to PNPLA8 (UniProt Q9NP80), the log2 fold change in assay [1] is 0.024; in assay [2], 0.031; in assay [3], 0.007; in assay [4], -0.006; in assay [5], 0.024.

For the target PTP4A2 (UniProt Q12974), the log2 fold change was -0.021 in assay [1]; 0.028 in assay [2]; 0.056 in assay [3]; 0.052 in assay [4]; -0.029 in assay [5].

In the case of PIP4P2 (UniProt Q8N4L2), the log2 fold change in assay [1] is 0.045; in assay [2], 0.048; in assay [3], -0.066; in assay [4], -0.017; in assay [5], -0.018.

Consider PPIL4 (UniProt Q8WUA2), for which the log2 fold change in assay [1] is 0.012; in assay [2], -0.022; in assay [3], 0.036; in assay [4], 0.039; in assay [5] it was 0.016.

In the case of QRICH1 (UniProt Q2TAL8), the log2 fold change in assay [1] was -0.029; in assay [2], -0.148; in assay [3] it was 0; in assay [4], -0.02; in assay [5], -0.016.

Consider PUF60 (UniProt Q9UHX1), for which the log2 fold change in assay [1] is 0.031; in assay [2], 0.033; in assay [3], 0.081; in assay [4], -0.036; in assay [5], 0.007.

With PTTG1IP (UniProt P53801), the log2 fold change is 0.149 in assay [1]; -0.055 in assay [2]; -0.134 in assay [3]; 0.04 in assay [4]; 0.084 in assay [5].

With PRMT3 (UniProt O60678), the log2 fold change in assay [1] was -0.1; in assay [2], 0.077; in assay [3], 0.024; in assay [4], -0.013; in assay [5] it was 0.001.

As to PRKAA1 isoform 2 (UniProt Q13131), the log2 fold change in assay [1] is 0.001; in assay [2], 0.085; in assay [3], 0.024; in assay [4] it was 0.004; in assay [5] it was 0.019.

With POM121 (UniProt Q96HA1), the log2 fold change in assay [1] was 0.023; in assay [2] it was -0.033; in assay [3] it was 0.026; in assay [4], 0.054; in assay [5] it was -0.002.

As for PBK (UniProt Q96KB5), the log2 fold change is -0.06 in assay [1]; 0.016 in assay [2]; 0.067 in assay [3]; 0.023 in assay [4]; -0.016 in assay [5].

With PIP4K2B (UniProt P78356), the log2 fold change in assay [1] is -0.102; in assay [2], 0.018; in assay [3], -0.034; in assay [4], -0.038; in assay [5] it was -0.026.

As for PPP2R5E (UniProt Q16537), the log2 fold change is -0.045 in assay [1]; 0.1 in assay [2]; 0.105 in assay [3]; -0.118 in assay [4]; 0.05 in assay [5].

Regarding PSMB6 (UniProt P28072), the log2 fold change in assay [1] was 0.023; in assay [2] it was -0.057; in assay [3], -0.015; in assay [4], 0.019; in assay [5], 0.081.

PIK3CD (UniProt O00329): the log2 fold change was -0.166 in assay [1]; -0.126 in assay [2]; 0.424 (active) in assay [3]; -0.086 in assay [4]; 0.018 in assay [5].

In the case of POLR3D (UniProt P05423), the log2 fold change in assay [1] was 0.008; in assay [2], -0.072; in assay [3], -0.013; in assay [4], 0.056; in assay [5], 0.096.

Turning to PDCD6 (UniProt O75340), the log2 fold change in assay [1] was -0.024; in assay [2], 0.057; in assay [3], 0.107; in assay [4] it was -0.052; in assay [5] it was 0.003.

For the target PRPF3 (UniProt O43395), the log2 fold change in assay [1] was -0.09; in assay [2], -0.208; in assay [3], 0.08; in assay [4], -0.017; in assay [5], 0.115.

With PGGT1B (UniProt P53609), the log2 fold change in assay [1] was 0.025; in assay [2], 0.066; in assay [3], 0.051; in assay [4] it was -0.018; in assay [5], -0.004.

Take PTPMT1 (UniProt Q8WUK0): the log2 fold change in assay [1] was -0.019; in assay [2], 0.086; in assay [3], 0.029; in assay [4] it was 0.066; in assay [5] it was 0.01.

POLR1A (UniProt O95602): the log2 fold change was 0.049 in assay [1]; -0.043 in assay [2]; -0.044 in assay [3]; 0.096 in assay [4]; -0.015 in assay [5].
